In PubChem BioAssay (Tox21) one finds Potency data, which are given here for 40 compounds.

Values joined by “and” are separate entries in the source; they are usually repeats but may differ in a detail not shown here. Identical values can stand only once. Active and inactive are the calls of the source. Entries that show only a call come without a potency. The call rests on the fitted dose curve; in most records, active means well fitted activation curve with a large enough effect in the repeat runs; inconclusive means weak or mixed curves; inactive means flat fitted curve, though single readings scatter.
Potency means the concentration at half of the fitted maximal effect.

Sequence of KiSS-1 receptor (Homo sapiens) (Q969F8 whole entry, looked up): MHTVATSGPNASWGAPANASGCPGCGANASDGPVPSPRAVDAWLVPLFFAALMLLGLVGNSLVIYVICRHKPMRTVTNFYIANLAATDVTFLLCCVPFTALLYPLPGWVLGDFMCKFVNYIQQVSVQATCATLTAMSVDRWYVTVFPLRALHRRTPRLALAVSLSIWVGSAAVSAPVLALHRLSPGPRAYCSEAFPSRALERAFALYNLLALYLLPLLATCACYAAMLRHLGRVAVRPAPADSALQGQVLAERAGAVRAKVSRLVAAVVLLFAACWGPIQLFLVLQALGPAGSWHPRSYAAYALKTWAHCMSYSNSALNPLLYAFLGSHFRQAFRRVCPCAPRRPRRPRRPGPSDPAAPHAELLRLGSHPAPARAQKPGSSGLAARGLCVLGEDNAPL

The assay addresses KiSS-1 receptor (Homo sapiens) (UniProt Q969F8). Description: Human kisspeptin (KISS1R) small molecule agonists, calcium flux assay in KISS1R-HEK293 cells (AID 1920064). As to conditions: KISS1R-HEK293, calcium flux fluorescence, agonist; series mostly up to 76.8 µM. An excerpt:
National Center for Advancing Translational Sciences [NCATS]
Division of Preclinical Innovation [DPI]
U.S. Environmental Protection Agency [EPA]
National Institutes of Environmental Health Sciences [NIEHS]
National Toxicology Program [NTP]
U.S. Food and Drug Administration [FDA]
Kisspeptin and its receptor KISS1R play key roles in mammalian reproduction due to their involvement in the onset of puberty and control of the hypothalamic-pituitary-gonadal axis such as regulates GnRH release from the hypothalamus. The kisspeptin/KISS1R system also plays a direct role in peripheral organs (including the ovary, testis, uterus, and placenta) and is implicated in reproductive diseases such as miscarriage and polycystic ovary syndrome (PCOS). Abnormal KISS1R activity is associated with abnormal puberty, infertility, endometriosis, and hormone-dependent tumors. The KISS1 receptor (KISS1R, also called GPR54), a G-protein-coupled receptor (GPCR), acts (through phospholipase C) to increase intracellular inositol trisphosphate and then release intracellular calcium stores. Cell-based KISS1R-HEK293 assay is using HEK293 cells that have been genetically engineered to express the human KISS1R, which activity can be measured by calcium signaling. A compound/drug can activate (agonist) KISS1R that can be monitored by levels of intracellular calcium.
KISS1R-HEK293 cells developed by Codex Corp contain human KISS1R gene, which was stably integrated into HEK 293 cells. The compound activation can be detected by fluorescence intensity via calcium flux assay. This cell line has been used to screen the Tox21 10K compound library to identify agonists of KISS1R.
KISS1R-Hek293 cells were dispensed at 1500 cells/4uL/well in 1536-well black wall/clear bottom plates using a multidrop dispenser. After the assay plates were incubated at a 37 C/5% CO2 incubator for 18 hours, 4 microL of Calcium Dye Solution was added to each well. The plates were incubated at 37 C for 1 hour. And then 23 nL of compounds dissolved in DMSO, positive controls, or DMSO only was transferred to the assay plate by a pin tool station. The fluorescence intensity in the plates was measured using FDSS 7000EX kinetic plate reader with a filter set of Ex/Em=480/540 for 3 min at 1 sec intervals. Each test compound was measured at 15 concentrations and in triplicates.
For orientation: A change in cytosolic calcium serves as a functional read-out for many receptors and channels.
As to `CCN=c1cc2oc3cc(NCC)c(C)cc3c(-c3ccccc3C(=O)OCC)c-2cc1C`, the Potency is 17.3 µM (active) and 21.9 µM (active).

Consider `OCc1ccc(Cl)cc1Cl`, for which the Potency result is “inactive”.

In the case of `COC(=O)CCCC(=O)OC`, the Potency result is “inactive”.

Take `COc1cc([C@H]2Oc3cc([C@H]4Oc5cc(O)cc(O)c5C(=O)[C@@H]4O)ccc3O[C@@H]2CO)ccc1O`: the Potency result was “inactive”.

Take `CC(O)C(=O)O` (stereo not given): the Potency entry was “inactive”.

On to `NCCN1CCNCC1`, for which the Potency entry was “inactive”.

Regarding `COc1cc(NC(=O)CC(C)=O)c(OC)cc1Cl`, the Potency entry is “inactive”.

Consider `Cc1cccc(O)c1`, for which the Potency entry is “inactive”.

On to `CC(=O)c1ccc(O)cc1`, for which the Potency result is “inactive”.

As for `c1ccc2n[nH]nc2c1`, the Potency result is “inactive”.

With `C=CN1CCCC1=O`, the Potency entry is “inactive”.

Turning to `CCCCN(CCCC)CCCC`, the Potency result was “inactive”.

Consider `CC1(C)O[C@@H]2[C@@H](CO[C@@]3(COS(N)(=O)=O)OC(C)(C)O[C@@H]23)O1`, for which the Potency result was “inactive”.

Consider `[O-]/[N+](=N\O)c1ccccc1`, for which the Potency result is “inactive”.

In the case of `CC1=CC[C@H]2C[C@@H]1C2(C)C`, the Potency result was “inactive”.

As to `COc1ccc(NC(C)=O)cc1N`, the Potency entry was “inactive”.

For the compound `CCC(C)C=O` (stereo not given), the Potency entry is “inactive”.

Regarding `O=C(O)CCCCC(=O)O`, the Potency entry is “inactive”.

For `COC(=O)c1ccc(C)cc1`, the Potency entry is “inactive”.

Turning to `Cc1ccc(C)c(OCCCC(C)(C)C(=O)O)c1`, the Potency result was “inactive”.

As to `CC1=C(/C=C/C(C)=C/C=C/C(C)=C/CO)C(C)(C)CCC1`, the Potency entry is “inactive”.

With `CC(=O)OC(C)(C)C1CC=C(C)CC1` (stereo not given), the Potency entry is “inactive”.

As for `c1ccc2c(c1)ccc1ccccc12`, the Potency entry is “inactive”.

For `CCCCOC(=O)CCCCCCCCC(=O)OCCCC`, the Potency result was “inactive”.

On to `O=c1c(O)c(-c2ccc(O)cc2)oc2cc(O)cc(O)c12`, for which the Potency entry is “inactive”.

`CCC(Cc1c(I)cc(I)c(N)c1I)C(=O)O` (stereo not given): the Potency result is “inactive”.

For the compound `OC[C@]1(O)OC[C@@H](O)[C@H](O)[C@@H]1O`, the Potency result is “inactive”.

On to `Oc1c(Cl)cc(Cl)cc1Sc1cc(Cl)cc(Cl)c1O`, for which the Potency entry is “inactive”.

Turning to `CC1(C)S[C@@H]2[C@H](NC(=O)[C@H](N)c3ccccc3)C(=O)N2[C@H]1C(=O)O`, the Potency result is “inactive”.

With `NC(=O)N/N=C/c1ccc([N+](=O)[O-])o1`, the Potency result was “inactive”.

Regarding `CCCCOCCOC(=O)c1ccccc1C(=O)OCCOCCCC`, the Potency result is “inactive”.

As for `CCc1cccc(CC)c1N`, the Potency result was “inactive”.

With `O=C1OC2(c3ccccc31)c1cc(I)c(O)c(I)c1Oc1c2cc(I)c(O)c1I`, the Potency is 31.3 µM (active) and 26.8 µM (active).

Take `Cc1ncc([N+](=O)[O-])n1C`: the Potency result is “inactive”.

Turning to `O=S(=O)(O)c1ccc2ccccc2c1`, the Potency result is “inactive”.

On to `c1cc(-c2ccncc2)ccn1`, for which the Potency entry is “inactive”.

As to `CCO[Si](CCCNC(N)=O)(OCC)OCC`, the Potency result is “inactive”.

For `NC1CCCCC1`, the Potency entry is “inactive”.

For `O=C(c1ccccc1)c1ccc(O)c(O)c1O`, the Potency result was “inactive”.

With `CC(C)NCC(O)c1ccc(O)c(O)c1` (stereo not given), the Potency entry was “inactive”.
